# The supplement of paper PMC4840960
# Structures can show the parent of a compound that is named as a salt. ± gives the standard deviation of the averaged measurements.
# Tests used:
# [1] = tested on: E18 rat cortical neuron-glia co-culture; experiment: fiber score / MBP score (myelination specific beyond OL differentiation) (ratio); higher = more myelination-specific MBP alignment; details: treatment time: 8 days (DIV5-DIV13)
# Summary of the method: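 The measure is the ratio of fiber score to MBP score, where fiber score is continuous MBP fiber length per Olig2+ nucleus and MBP score is thresholded MBP area × intensity per Olig2+ nucleus. Primary E18 rat cortical co-cultures received library compounds at 1 or 5 µM in myelination medium from DIV5 to DIV13, then were fixed in 4 % paraformaldehyde and stained for MBP, Olig2 and DAPI before analysis of four 10X fields per well in duplicate wells.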
# [2] = tested on: E18 rat cortical neuron-glia co-culture; experiment: myelination (MBP fiber length per Olig2+ nucleus), % of 1 µM DAPT response (DMSO = 0) (% of DAPT); higher = more myelination, active = 50 or more; details: treatment time: 8 days (DIV5-DIV13)
# Summary of the method: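 The myelination value was the continuous straight MBP fiber length per Olig2+ nucleus, scaled between 0.1 % DMSO (0) and a 1 µM positive control (100). It was measured in primary E18 rat cortical co-cultures treated with library compounds at 1 or 5 µM in myelination medium from DIV5 through DIV13. Cells were fixed in 4 % paraformaldehyde and stained for MBP, Olig2 and DAPI, and four 10X fields per well were imaged in duplicate wells.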
Structure (SMILES),fiber score / MBP score ([1]; 1 µM),fiber score / MBP score ([1]; 5 µM),myelination ([2]; 1 µM),myelination ([2]; 5 µM)
CCn1cc(C(=O)O)c(=O)c2cc(F)c(N3CCNCC3)cc21 [Norfloxacin],0.701,0.729,-19.9 (inactive),-11.1 (inactive)
C[C@H]1C[C@H]2[C@@H]3CCC4=CC(=O)C=C[C@]4(C)[C@@]3(Cl)[C@@H](O)C[C@]2(C)[C@@]1(O)C(=O)CO [Beclomethasone],0.828 ± 0.36,0.822 ± 0.021,-2.48 (inactive),-7.92 (inactive)
CCCCC(=O)N(Cc1ccc(-c2ccccc2-c2nnn[nH]2)cc1)[C@H](C(=O)O)C(C)C [Valsartan],0.885,0.655,-7.17 (inactive),-17.4 (inactive)
CC(C)[N+]1(C)[C@@H]2CC[C@H]1C[C@@H](OC(=O)C(CO)c1ccccc1)C2 (stereo not given in full) [Ipratropium],0.783,1.52,0.204 (inactive),32.8 (inactive)
CC(C)(C)NC(=O)[C@H]1CC[C@H]2[C@@H]3CC[C@H]4NC(=O)C=C[C@]4(C)[C@H]3CC[C@]12C [Finasteride],0.7,0.898,-19.1 (inactive),-10.7 (inactive)
OC(CCN1CCCCC1)(c1ccccc1)C1CCCCC1 (stereo not given) [Trihexyphenidyl],0.616,0.486,-12.2 (inactive),-15.2 (inactive)
Cc1ncc([N+](=O)[O-])n1CC(O)CCl (stereo not given) [Ornidazole],0.58,0.686,-14.7 (inactive),-1.4 (inactive)
C[C@H]1O[C@@H](O[C@H]2[C@@H](O)C[C@H](O[C@H]3[C@@H](O)C[C@H](O[C@H]4CC[C@@]5(C)[C@H](CC[C@@H]6[C@@H]5C[C@@H](O)[C@]5(C)[C@@H](C7=CC(=O)OC7)CC[C@]65O)C4)O[C@@H]3C)O[C@@H]2C)C[C@H](O)[C@@H]1O [Digoxin],1.37,1.46,34 (inactive),68.2
CC1(C)S[C@@H]2[C@H](/N=C/N3CCCCCC3)C(=O)N2[C@H]1C(=O)O [Amdinocillin],0.728,0.866,-21.5 (inactive),-5.42 (inactive)
O=C1CN(/N=C/c2ccc([N+](=O)[O-])o2)C(=O)N1 [Nitrofurantoin],0.819,1.79,-1.03 (inactive),44 (inactive)
CCCN[C@H]1CCc2nc(N)sc2C1 [Pramipexole],0.851 ± 0.02,0.903 ± 0.21,-6.49 (inactive),-14.4 (inactive)
CCOc1cc(CC(=O)N[C@@H](CC(C)C)c2ccccc2N2CCCCC2)ccc1C(=O)O [Repaglinide],0.81,1.19,-8.93 (inactive),2.54 (inactive)
CCCNC(C)C(=O)Nc1ccccc1C (stereo not given) [Prilocaine],0.73,1.1,-5.12 (inactive),9.24 (inactive)
O=C1CC2(CCCC2)CC(=O)N1CCCCN1CCN(c2ncccn2)CC1 [Buspirone],0.713,0.313,-14.9 (inactive),-34 (inactive)
COc1ccc2cc([C@H](C)C(=O)O)ccc2c1 [Naproxen],0.831,0.859,-5.15 (inactive),-4.96 (inactive)
COc1ccccc1OCC(O)COC(N)=O (stereo not given) [Methocarbamol],0.67,0.985,-9.38 (inactive),-3.49 (inactive)
Cc1ncc([N+](=O)[O-])n1CC(C)O (stereo not given) [Secnidazole],0.462,0.618,-31.6 (inactive),-18.7 (inactive)
CCCCNC(=O)NS(=O)(=O)c1ccc(C)cc1 [Tolbutamide],0.923,0.898,-1.85 (inactive),-4.03 (inactive)
C[C@@H]1C[C@H]2[C@@H]3C[C@H](F)C4=CC(=O)C(Cl)=C[C@]4(C)[C@@]3(F)[C@@H](O)C[C@]2(C)[C@@]1(O)C(=O)CO [Halometasone hydrate],0.566,0.394,-20.7 (inactive),-30.1 (inactive)
CCCC1O[C@@H]2C[C@H]3[C@@H]4CCC5=CC(=O)C=C[C@]5(C)[C@H]4[C@@H](O)C[C@]3(C)[C@]2(C(=O)CO)O1 (stereo not given in full) [Budesonide],0.86,0.762,3.65 (inactive),-18.8 (inactive)
Clc1ccc2nsnc2c1NC1=NCCN1 [Tizanidine],0.796,0.443,-26.5 (inactive),-54.3 (inactive)
O=C1CN(/N=C/c2ccc(-c3ccc([N+](=O)[O-])cc3)o2)C(=O)N1 [Dantrolene sodium salt dihydrate],0.33,0.372,-11.8 (inactive),-14.2 (inactive)
Nc1nc2ccc(Cl)cc2c2nc(-c3ccco3)nn12,0.556,0.773,-37.8 (inactive),-3.25 (inactive)
O=C(O)COCCN1CCN(C(c2ccccc2)c2ccc(Cl)cc2)CC1 (stereo not given) [Cetirizine],0.908,1.11,-5.85 (inactive),-4.35 (inactive)
C[C@H](CCC(=O)O)[C@H]1CC[C@H]2[C@@H]3[C@H](O)C[C@@H]4C[C@H](O)CC[C@]4(C)[C@H]3CC[C@]12C [Chenodeoxycholic Acid],0.861,0.787,-8.08 (inactive),-12 (inactive)
